# Experimental data reported in ChEMBL document CHEMBL1961873, “Compounds: GSK PKIS; Assays: Nanosyn kinase panel” (2012).
# What was measured:
# [1] = target: Rho-associated protein kinase 1 (Homo sapiens) (UniProt Q13464); conditions: at 1 µM;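 further: reported values are mean percent inhibition of ROCK1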
# [2] = target: Rho-associated protein kinase 2 (Homo sapiens) (UniProt O75116); conditions: at 0.1 µM
# [3] = target: Rho-associated protein kinase 2 (Homo sapiens) (UniProt O75116); conditions: at 1 µM
# [4] = target: Ribosomal protein S6 kinase alpha-1 (Homo sapiens) (UniProt Q15418); conditions: at 0.1 µM
# Chain of Ribosomal protein S6 kinase alpha-1 (Homo sapiens) (Q15418 whole entry): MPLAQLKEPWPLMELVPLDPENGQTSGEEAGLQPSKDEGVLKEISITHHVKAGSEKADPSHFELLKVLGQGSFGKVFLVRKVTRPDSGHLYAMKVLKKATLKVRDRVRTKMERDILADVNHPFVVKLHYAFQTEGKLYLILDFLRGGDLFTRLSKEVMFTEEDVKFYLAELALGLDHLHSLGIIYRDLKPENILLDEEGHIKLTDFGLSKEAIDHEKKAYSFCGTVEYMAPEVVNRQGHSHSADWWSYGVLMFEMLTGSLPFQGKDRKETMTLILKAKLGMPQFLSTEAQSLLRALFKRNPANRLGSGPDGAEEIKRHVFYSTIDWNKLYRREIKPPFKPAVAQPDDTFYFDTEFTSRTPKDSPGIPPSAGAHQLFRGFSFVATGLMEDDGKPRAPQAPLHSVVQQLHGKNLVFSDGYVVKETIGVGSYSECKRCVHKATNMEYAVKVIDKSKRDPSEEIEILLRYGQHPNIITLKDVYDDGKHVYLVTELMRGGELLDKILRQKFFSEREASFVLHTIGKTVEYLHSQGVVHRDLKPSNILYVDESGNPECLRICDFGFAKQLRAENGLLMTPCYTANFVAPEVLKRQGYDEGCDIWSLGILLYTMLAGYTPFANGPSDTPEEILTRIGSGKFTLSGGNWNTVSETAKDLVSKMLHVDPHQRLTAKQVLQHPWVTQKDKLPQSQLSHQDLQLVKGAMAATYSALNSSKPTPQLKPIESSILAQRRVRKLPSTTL
# [5] = target: Ribosomal protein S6 kinase alpha-1 (Homo sapiens) (UniProt Q15418); conditions: at 1 µM
# [6] = target: Ribosomal protein S6 kinase alpha-3 (Homo sapiens) (UniProt P51812); conditions: at 0.1 µM
# [7] = target: Ribosomal protein S6 kinase alpha-3 (Homo sapiens) (UniProt P51812); conditions: at 1 µM
# [8] = target: Ribosomal protein S6 kinase alpha-2 (Homo sapiens) (UniProt Q15349); conditions: at 0.1 µM
# Chain of Ribosomal protein S6 kinase alpha-2 (Homo sapiens) (Q15349 whole entry): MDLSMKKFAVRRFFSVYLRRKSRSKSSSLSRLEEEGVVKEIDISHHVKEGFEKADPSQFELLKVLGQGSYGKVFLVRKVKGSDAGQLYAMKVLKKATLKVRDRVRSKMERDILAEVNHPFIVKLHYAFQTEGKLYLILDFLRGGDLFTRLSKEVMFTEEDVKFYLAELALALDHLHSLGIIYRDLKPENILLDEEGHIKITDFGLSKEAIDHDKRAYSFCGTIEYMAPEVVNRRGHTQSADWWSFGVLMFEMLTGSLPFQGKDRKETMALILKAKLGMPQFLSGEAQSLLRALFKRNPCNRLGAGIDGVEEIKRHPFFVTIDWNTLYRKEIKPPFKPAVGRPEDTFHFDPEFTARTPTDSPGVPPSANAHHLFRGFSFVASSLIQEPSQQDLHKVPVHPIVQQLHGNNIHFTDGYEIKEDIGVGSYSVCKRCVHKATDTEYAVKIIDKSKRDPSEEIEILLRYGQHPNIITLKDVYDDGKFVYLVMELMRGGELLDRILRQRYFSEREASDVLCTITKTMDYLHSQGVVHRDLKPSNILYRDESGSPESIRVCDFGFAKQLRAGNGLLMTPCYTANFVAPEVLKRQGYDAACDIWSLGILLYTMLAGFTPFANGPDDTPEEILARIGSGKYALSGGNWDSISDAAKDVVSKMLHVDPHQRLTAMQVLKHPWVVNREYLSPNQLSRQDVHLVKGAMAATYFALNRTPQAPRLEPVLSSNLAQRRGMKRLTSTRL
# [9] = target: Ribosomal protein S6 kinase alpha-2 (Homo sapiens) (UniProt Q15349); conditions: at 1 µM
# [10] = target: Ribosomal protein S6 kinase alpha-6 (Homo sapiens) (UniProt Q9UK32); conditions: at 0.1 µM;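 further: reported value is the mean inhibition of RSK4, from the GSK PKIS kinase inhibitor screen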
# Chain of Ribosomal protein S6 kinase alpha-6 (Homo sapiens) (Q9UK32 whole entry): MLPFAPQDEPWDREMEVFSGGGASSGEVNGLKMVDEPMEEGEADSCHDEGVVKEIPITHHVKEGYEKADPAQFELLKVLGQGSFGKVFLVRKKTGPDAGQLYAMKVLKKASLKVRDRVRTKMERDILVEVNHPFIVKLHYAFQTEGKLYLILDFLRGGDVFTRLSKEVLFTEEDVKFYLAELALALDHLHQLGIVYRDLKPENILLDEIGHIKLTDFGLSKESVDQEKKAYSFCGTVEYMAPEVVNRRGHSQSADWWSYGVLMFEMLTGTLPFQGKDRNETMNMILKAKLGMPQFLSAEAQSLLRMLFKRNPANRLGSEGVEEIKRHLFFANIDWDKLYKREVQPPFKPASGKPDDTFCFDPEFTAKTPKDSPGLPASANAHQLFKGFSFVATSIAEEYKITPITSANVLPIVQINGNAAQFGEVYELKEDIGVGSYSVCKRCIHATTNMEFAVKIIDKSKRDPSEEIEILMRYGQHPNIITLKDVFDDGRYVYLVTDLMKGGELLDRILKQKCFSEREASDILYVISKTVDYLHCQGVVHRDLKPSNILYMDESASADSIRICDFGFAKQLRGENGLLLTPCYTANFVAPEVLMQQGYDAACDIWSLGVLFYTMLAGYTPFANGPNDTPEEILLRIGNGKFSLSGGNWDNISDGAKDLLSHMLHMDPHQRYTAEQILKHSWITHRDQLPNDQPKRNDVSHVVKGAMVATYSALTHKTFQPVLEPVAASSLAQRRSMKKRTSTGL
# Chain of Rho-associated protein kinase 1 (Homo sapiens) (Q13464 2-1354 limits assumed): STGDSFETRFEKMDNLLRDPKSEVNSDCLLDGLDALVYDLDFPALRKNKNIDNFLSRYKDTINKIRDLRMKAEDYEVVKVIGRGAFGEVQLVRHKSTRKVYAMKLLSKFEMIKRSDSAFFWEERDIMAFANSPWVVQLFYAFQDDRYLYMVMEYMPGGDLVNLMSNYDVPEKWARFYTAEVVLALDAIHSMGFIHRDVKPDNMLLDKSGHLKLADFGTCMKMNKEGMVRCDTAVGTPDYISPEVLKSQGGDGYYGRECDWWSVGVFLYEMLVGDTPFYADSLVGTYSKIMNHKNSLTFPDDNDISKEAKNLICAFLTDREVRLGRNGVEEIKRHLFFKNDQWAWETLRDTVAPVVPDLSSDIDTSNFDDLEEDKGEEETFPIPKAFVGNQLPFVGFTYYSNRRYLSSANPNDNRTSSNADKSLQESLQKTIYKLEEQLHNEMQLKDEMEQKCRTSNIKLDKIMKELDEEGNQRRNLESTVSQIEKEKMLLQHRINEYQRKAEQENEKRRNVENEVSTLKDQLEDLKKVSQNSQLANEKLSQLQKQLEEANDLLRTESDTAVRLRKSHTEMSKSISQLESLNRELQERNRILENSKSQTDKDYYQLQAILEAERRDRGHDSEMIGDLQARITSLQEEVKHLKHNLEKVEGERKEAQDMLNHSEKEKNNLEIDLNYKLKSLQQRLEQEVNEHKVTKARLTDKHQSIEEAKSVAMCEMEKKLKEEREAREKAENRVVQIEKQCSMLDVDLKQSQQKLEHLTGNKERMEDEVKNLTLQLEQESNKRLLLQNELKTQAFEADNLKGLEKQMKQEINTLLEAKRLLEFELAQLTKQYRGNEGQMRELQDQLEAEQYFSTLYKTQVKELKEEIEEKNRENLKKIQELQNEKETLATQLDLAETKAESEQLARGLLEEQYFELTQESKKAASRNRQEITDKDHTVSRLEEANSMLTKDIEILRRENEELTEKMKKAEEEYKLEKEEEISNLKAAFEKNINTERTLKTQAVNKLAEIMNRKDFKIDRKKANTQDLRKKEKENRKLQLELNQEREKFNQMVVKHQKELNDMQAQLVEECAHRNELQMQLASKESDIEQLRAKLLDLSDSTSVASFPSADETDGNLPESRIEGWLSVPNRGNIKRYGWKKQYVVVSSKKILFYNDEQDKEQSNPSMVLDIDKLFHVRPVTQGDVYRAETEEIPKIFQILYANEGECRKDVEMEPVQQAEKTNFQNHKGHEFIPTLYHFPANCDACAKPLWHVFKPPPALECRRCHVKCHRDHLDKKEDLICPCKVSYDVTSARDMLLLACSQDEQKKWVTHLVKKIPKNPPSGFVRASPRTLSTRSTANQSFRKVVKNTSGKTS
# Chain of Rho-associated protein kinase 2 (Homo sapiens) (O75116 whole entry, looked up): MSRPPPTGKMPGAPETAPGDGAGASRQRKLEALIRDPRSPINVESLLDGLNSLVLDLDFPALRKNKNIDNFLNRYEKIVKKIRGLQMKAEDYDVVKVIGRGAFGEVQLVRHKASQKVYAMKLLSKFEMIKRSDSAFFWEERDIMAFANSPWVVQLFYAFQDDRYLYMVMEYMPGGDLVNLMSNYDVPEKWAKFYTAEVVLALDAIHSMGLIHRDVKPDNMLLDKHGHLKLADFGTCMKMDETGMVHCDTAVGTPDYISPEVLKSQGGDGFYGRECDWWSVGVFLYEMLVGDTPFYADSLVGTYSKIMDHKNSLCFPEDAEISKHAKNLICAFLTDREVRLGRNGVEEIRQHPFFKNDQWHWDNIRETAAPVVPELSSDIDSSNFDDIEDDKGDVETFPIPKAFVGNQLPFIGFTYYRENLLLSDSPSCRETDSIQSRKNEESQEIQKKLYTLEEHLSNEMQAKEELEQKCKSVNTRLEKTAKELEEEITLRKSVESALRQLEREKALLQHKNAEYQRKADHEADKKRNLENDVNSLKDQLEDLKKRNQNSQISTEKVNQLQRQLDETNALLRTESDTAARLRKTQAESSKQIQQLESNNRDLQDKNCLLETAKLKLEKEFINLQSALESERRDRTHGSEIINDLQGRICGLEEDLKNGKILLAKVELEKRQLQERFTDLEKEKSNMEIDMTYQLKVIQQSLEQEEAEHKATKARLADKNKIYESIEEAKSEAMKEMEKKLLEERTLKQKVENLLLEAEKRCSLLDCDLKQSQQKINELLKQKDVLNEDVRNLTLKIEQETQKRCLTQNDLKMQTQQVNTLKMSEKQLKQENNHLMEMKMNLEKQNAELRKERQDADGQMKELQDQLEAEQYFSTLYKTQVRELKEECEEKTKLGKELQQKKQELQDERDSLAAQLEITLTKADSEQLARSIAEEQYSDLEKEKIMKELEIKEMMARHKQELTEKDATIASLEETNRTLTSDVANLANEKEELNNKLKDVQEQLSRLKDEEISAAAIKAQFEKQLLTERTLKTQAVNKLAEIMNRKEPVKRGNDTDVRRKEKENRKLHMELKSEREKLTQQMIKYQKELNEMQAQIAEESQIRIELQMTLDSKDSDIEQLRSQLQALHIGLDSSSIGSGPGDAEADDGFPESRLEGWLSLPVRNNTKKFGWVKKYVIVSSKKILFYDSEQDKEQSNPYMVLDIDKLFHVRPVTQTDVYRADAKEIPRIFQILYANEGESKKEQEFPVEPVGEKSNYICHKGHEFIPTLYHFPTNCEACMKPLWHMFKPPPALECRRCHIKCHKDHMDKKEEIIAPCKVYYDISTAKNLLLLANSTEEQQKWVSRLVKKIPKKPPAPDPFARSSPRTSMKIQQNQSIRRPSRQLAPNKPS
Structure (SMILES),inhibition [1],inhibition [2],inhibition [3],inhibition [4],inhibition [5],inhibition [6],inhibition [7],inhibition [8],inhibition [9],inhibition [10]
NS(=O)(=O)c1ccc(Nc2cc(-c3ccc(O)c(F)c3)n[nH]2)cc1,1.73%,-1.97%,3.32%,4.13%,32.6%,13.1%,56.4%,16.5%,63.5%,13.4%
c1ccc(-c2n[nH]cc2-c2ccnc(-c3ccc(OCCN4CCOCC4)cc3)c2)nc1,2.14%,-0.2%,-1.4%,0.42%,-1.3%,0.55%,0.57%,-0.89%,-0.56%,-0.33%
COc1ccc(C2=C(N3CCc4ccccc43)C(=O)NC2=O)cc1,1.57%,2.97%,3.17%,2.46%,4.09%,0.95%,1.69%,2.16%,3.86%,2.62%
O=C(Nc1n[nH]c2nc(-c3ccco3)ccc12)C1CC1,3.74%,1.89%,3%,0.92%,0.86%,-0.05%,0.78%,0.54%,1.46%,0.59%
O=C1NC(=O)C(c2cccc(Cl)c2)=C1Nc1ccc(Cl)c(C(=O)O)c1,0.78%,1.95%,4.98%,1.51%,2.92%,1.25%,1.6%,1.79%,1.6%,1.24%
Cc1ccc(C(=O)NC(C)C)cc1-c1ccc(C(=O)NCC2CC2)cc1,-0.1%,-1.71%,-1.76%,1.38%,-0.32%,1.65%,1.68%,-0.25%,0.47%,-0.44%
NS(=O)(=O)c1ccc(N/N=C2\C(=O)Nc3ccc(C(=O)NCCCn4ccnc4)cc32)cc1,8.77%,5.67%,25.4%,2.58%,7.85%,2.08%,9.61%,3.97%,12.8%,3.05%
CCN(CC)Cc1ccc(Nc2nccc(-c3cnn4ncccc34)n2)cc1,9.36%,2.02%,13.7%,0.21%,2.52%,-0.63%,2.49%,2.26%,3.81%,0.43%
CS(=O)(=O)CCNCc1ccc(-c2ccc3ncnc(Nc4ccc(OCc5ccccc5)c(Br)c4)c3c2)o1,2.16%,0.72%,1.26%,-0.49%,0.36%,-0.55%,-1.39%,1.5%,1.01%,-0.12%
C#Cc1cccc(Nc2ncnc3ccc(OCCCCNCCS(C)(=O)=O)cc23)c1,2.52%,3.83%,6.92%,3.85%,5.51%,2.14%,3.87%,3.31%,4.55%,1.75%
CN(C)c1ccc2c(c1)/C(=C/Nc1ccc(S(N)(=O)=O)cc1)C(=O)N2,5.77%,5.46%,13.3%,1.57%,11.6%,2.82%,14.7%,5.18%,25.9%,4.28%
COc1cc(N2CCN(C(C)C)CC2)ccc1Nc1nc(Nc2ccc(F)cc2C(=O)NC[C@@H](O)CO)c2cc[nH]c2n1,2.04%,4.24%,8.05%,3.27%,12.1%,2.71%,7.3%,3.45%,5.13%,2.51%
Nc1nccc(-c2c(-c3ccc(F)cc3)ncn2C2CCC(O)CC2)n1 (stereo not given),0.73%,-1.47%,-1.96%,-0.24%,2.78%,-0.92%,-0.98%,-0.62%,0.59%,-0.21%
COc1cccc(/C=N/Nc2ncnc3c2cnn3-c2cccc(OC)c2)c1,3.6%,2.65%,3.61%,1.05%,0.75%,0.86%,1.4%,1.64%,2.21%,0.2%
CCc1cccc(CC)c1/C=C/c1cncc(C(=O)NC)c1,1.22%,1.66%,-0.13%,1.4%,0.95%,0.3%,-0.37%,1.51%,0.74%,0.65%
Cc1ccc(C(=O)NC2CCC2)cc1-c1ccc(C(=O)NCC2CC2)cc1,1.32%,1.03%,-0.46%,1.52%,1.45%,0.97%,1.47%,1.58%,2.68%,1.63%
N#Cc1ccc(Oc2nccc(-c3c(-c4ccc(F)cc4)ncn3C3CCNCC3)n2)cc1,4.31%,2.81%,4.38%,0.36%,1.46%,1.39%,1.85%,2.38%,3.07%,0.67%

Structure (SMILES),inhibition [1],inhibition [2],inhibition [3],inhibition [4],inhibition [5],inhibition [6],inhibition [7],inhibition [8],inhibition [9],inhibition [10]
Clc1ccc(CNc2nccc(-c3cnn4ncccc34)n2)cc1,1.31%,2.04%,2.71%,1.41%,1.24%,0.05%,0.52%,0.62%,0.33%,2.62%
NC(=O)c1cc(-c2ccc(F)cc2)cc(-c2ccncc2)c1N,1.76%,2.33%,6.23%,1.16%,2.59%,0.17%,1.79%,1.82%,2.97%,0.55%
COc1cc(Nc2ncc3c(C)nc(-c4cccc(C(F)(F)F)c4)n3n2)cc(OC)c1OC,2.39%,2.6%,8.14%,5.19%,26.7%,5.91%,31.8%,7.09%,37.1%,5.57%
C[C@@H](Oc1cc(-n2cnc3ccc(OC4CCN(C)CC4)cc32)sc1C(N)=O)c1ccccc1Cl,5.39%,1.57%,5.08%,2.3%,12.4%,3.29%,21.8%,4.54%,20.2%,7.23%
O=C1Nc2ccc(I)cc2C1=Cc1cc(Br)c(O)c(Br)c1,2.32%,2.42%,4.03%,0.5%,2.27%,1.27%,1.7%,2.5%,3.82%,1.37%
NCc1ccc(-n2c(-c3nonc3N)nc3cnccc32)cc1,90.5%,82.9%,92.9%,56.2%,87.9%,43.4%,81.4%,55.5%,91.4%,10%
CCc1nccc2c1nc(-c1nonc1N)n2CC,11.5%,1.91%,17%,5.37%,35.2%,2.22%,15.6%,3.79%,26.9%,-0.93%
Fc1ccc(-c2c(-c3ccncc3)nc3n2CCS3)cc1,13.8%,11.2%,16.1%,3.39%,6.17%,3.04%,6%,2.43%,3.27%,1.3%
CN(c1ccc(NC(=O)Nc2c(Cl)cccc2Cl)cc1)c1ccnc(Nc2cccc(CS(C)(=O)=O)c2)n1,2.01%,3.46%,9.15%,2.34%,4.66%,2.08%,3.81%,-2.19%,1.78%,0.45%
CCc1ccc(Oc2nccc(-c3c(-c4ccc(F)cc4)ncn3C3CCNCC3)n2)cc1,3.4%,2.09%,3.7%,2.14%,3.42%,3.03%,4.07%,3.08%,3.54%,3.18%
CS(=O)(=O)CCNCc1cc(-c2cc3c(Nc4ccc(OCc5cccc(F)c5)c(Cl)c4)ncnc3s2)cs1,4.5%,3.92%,5.77%,-0.03%,1.94%,1.24%,1.57%,3.28%,2.95%,0.77%
COc1cc(C)c(N(C)C(=O)CN(C)C)cc1Nc1nc(Nc2cccc(F)c2C(N)=O)c2cc[nH]c2n1,1.48%,0.89%,-0.53%,1.17%,3.02%,1.14%,1.43%,1.84%,2.69%,1.67%
C[C@@H](Oc1cc(-n2cnc3ccc(OCC4CCN(C)CC4)cc32)sc1C(N)=O)c1ccccc1Cl,7.23%,3.44%,9.54%,3.39%,16.8%,4.17%,22.5%,5.72%,22.4%,8.06%
COc1cc(Nc2ncc(-c3ccccc3)o2)cc(OC)c1OC,1.85%,-0.74%,3.74%,0.23%,3.07%,0.02%,2.83%,0.65%,6.88%,0.47%
CN(C)CCCNc1nccc(-c2c(-c3ccc(F)cc3)nn3cc(C(F)(F)F)ccc23)n1,1.8%,1.71%,3.88%,2.04%,4.02%,0.68%,2.23%,1.91%,3.08%,0.86%
O=C1Nc2ccccc2/C1=C/Nc1ccc(-n2cncn2)cc1,1.71%,3.63%,7.17%,2.06%,10.9%,2.37%,8.64%,3.38%,14.2%,3.31%
COc1ccc(-c2ccc3c(NC(=O)C4CC4)n[nH]c3n2)cc1,-0.75%,1.6%,3.71%,0.22%,2.59%,1.62%,3%,1.1%,1.69%,0.83%
